DSG3 Ab inh – inhibitors of pemphigus antibody binding to human desmoglein-3 | P32926 | DSG3-coupled beads, scFv-anti-DSG3-GFP binding, flow cytometry; active compounds read low | binding (percent of control), % at 10 µM | 310,000 tested, 0.48% active | AID 588358;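 active = binding more than 3 SD below its plate's average and above zero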;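 also: hits lower antibody fragment binding to DSG3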
pPAFAH inh – pPAFAH (human) enzyme inhibition. inhibition, % at 3.39 µM. 330,000 tested, 1.5% active. recombinant pPAFAH, FP-rhodamine probe fluorescence polarization. Q13093;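 active = inhibition above the mean inhibition across the screen plus 3 SD, cut at about 25% in these data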;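 also: inhibitors block binding of the rhodamine activity-based probe so polarization drops; 0% = enzyme with DMSO and 100% = wells lacking pPAFAH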
PAFAH2 inh – PAFAH2 (human) inhibition | 340,000 tested, 0.99% active | Q99487 | AID 492956 | recombinant PAFAH2, FP-rhodamine activity probe, fluorescence polarization | inhibition, % at 3.39 µM;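 active = inhibition above the mean over all tested compounds plus 3 SD, cut at about 30% in these data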;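 also: inhibitors block probe labeling of enzyme so polarization drops; 0% = enzyme with DMSO and 100% = wells lacking PAFAH2 protein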
PAFAH1B3 FP inh – inhibitors of human PAFAH1B3 | Q15102 | recombinant PAFAH1B3, FP-rhodamine probe, fluorescence polarization | inhibition, % at 3.39 µM | 340,000 tested, 0.28% active;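 active = inhibition above the screen-wide average of all tested compounds plus 3 SD, cut at about 25% in these data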;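 also: 0% = enzyme with DMSO only and 100% = wells lacking PAFAH1B3 protein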
Target sequence (Q15102 whole entry, looked up): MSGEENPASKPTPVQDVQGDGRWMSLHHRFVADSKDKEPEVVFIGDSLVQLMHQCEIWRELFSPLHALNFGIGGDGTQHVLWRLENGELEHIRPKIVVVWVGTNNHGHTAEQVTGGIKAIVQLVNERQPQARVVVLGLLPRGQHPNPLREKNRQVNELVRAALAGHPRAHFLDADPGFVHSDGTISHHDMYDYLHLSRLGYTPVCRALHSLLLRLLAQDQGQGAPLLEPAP
PAFAH1B2 FP inh – inhibitors of human PAFAH1B2 | P68402 | recombinant PAFAH1B2, FP-rhodamine activity probe, fluorescence polarization | inhibition, % at 3.39 µM | 340,000 tested, 1.2% active | AID 492953;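 active = inhibition above the mean of all tested compounds plus 3 SD, cut at about 24% in these data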;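 also: 0% = enzyme with DMSO and 100% = wells lacking PAFAH1B2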
Target sequence (P68402 whole entry, looked up): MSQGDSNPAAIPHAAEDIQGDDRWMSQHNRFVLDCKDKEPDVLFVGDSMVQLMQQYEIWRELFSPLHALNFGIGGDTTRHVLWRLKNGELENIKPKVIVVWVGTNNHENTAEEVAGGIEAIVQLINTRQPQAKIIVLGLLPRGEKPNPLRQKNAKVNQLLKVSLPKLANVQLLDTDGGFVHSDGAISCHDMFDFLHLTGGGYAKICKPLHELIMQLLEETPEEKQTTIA
PfM18AAP inh – blocks P. falciparum M18 aspartyl aminopeptidase; recombinant PfM18AAP, H-Glu-NHMec fluorogenic cleavage; AID 1822; inhibition, % at 7.35 µM; 290,000 tested, 1.2% active;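 active = inhibition above the campaign mean inhibition over all tested compounds plus 3 SD, cut at about 28% in these data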;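 also: 0% = plate median of test compound wells and 100% = 2 mM ZnCl2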
* = called active by the depositor; . = no result shown. In the library only some 3.8% were active in any assay of this set; here they are far more common.

SMILES	DSG3 Ab inh	pPAFAH inh	PAFAH2 inh	PAFAH1B3 FP inh	PAFAH1B2 FP inh	PfM18AAP inh
CCn1c(COc2ccc(C)cc2)nnc1SCC(=O)NCc1ccco1	100	5	5	7	3	-11
O=C(CNC(=O)c1ccccc1)OCC(=O)N1N=C(c2ccc(Cl)cc2)CC1c1ccco1 (stereo unspecified)	105	14	9	9	0	2
C[C@H](CO)N1C[C@H](C)[C@H](CN(C)S(=O)(=O)c2cccc(F)c2)Oc2ncc(-c3cccc(C(=O)N(C)C)c3)cc2C1=O	101	.	.	.	.	.
O=C(CCS(=O)(=O)Cc1ccccc1)N1CCN(c2ccccc2)CC1	102	11	8	-1	2	10
O=C(Cc1n[nH]c(=O)c2ccccc12)NC(c1ccccc1)c1ccccc1	95	1	-8	0	3	-4
O=C(Nc1ccccc1)c1ccccc1OCc1ccc(S(=O)(=O)N2CCOCC2)cc1	67*	5	-3	2	2	-6
O=C(c1cnn(C(=O)c2ccccc2)c1)c1ccccc1O	99	3	1	2	2	31*
CC(=O)Oc1cc2c3c(c1)/C(=C1/SC(=S)NC1=O)C(=O)N3C(C)(C)C=C2C	109	30*	37*	16	48*	7
Cc1cc(C)c2c(=O)cc(C(=O)NCc3ccccc3)oc2c1	95	4	2	1	0	-2
Cc1cc(/C=C(\C#N)C(=O)OCC(=O)NC(=O)NC(C)(C)C)c(C)n1CCC(C)C	100	2	0	-8	2	8
COC(=O)c1sc(NC(=O)c2cc(-c3ccccc3)nc3ccccc23)c(C#N)c1C	53	19	3	1	1	45*
CC(=O)Oc1cc(O)c2c(=O)c(OC(C)=O)c(-c3ccc(OC(C)=O)c(OC(C)=O)c3)oc2c1	105	31*	38*	47*	22	.
C/C(=N/NC(=O)CN1CCN(Cc2ccccc2Cl)CC1)c1ccco1	103	7	0	-3	0	2
COc1ccc(S(=O)(=O)N(C)C[C@@H]2OCc3cnnn3CCCC(=O)N([C@H](C)CO)C[C@@H]2C)cc1	118	.	.	.	.	.
CCN(CC)CCN(C(=O)c1ccc(C(=O)c2ccccc2)cc1)c1nc2cc3c(cc2s1)OCO3	107	-1	-3	5	1	3
Cc1ccc(SCC(=O)NNC(=O)c2cncc(Br)c2)cc1	127	2	-4	10	29*	.
CCc1ccc(Oc2cc(C)nc(N)n2)cc1	.	11	-8	-1	4	-2
CN(C)S(=O)(=O)c1ccc(Cl)c(NC(=O)COC(=O)CCC2CCCCC2)c1	89	25*	38*	2	5	.
C=CCn1c(C)cc(C(=O)COC(=O)CNC(=O)c2ccccc2)c1C	72*	3	-2	-3	1	0
O=C(Nc1ccc2ncccc2c1)c1cccc(Br)c1	99	-2	-3	4	3	7
CCC1(c2ccc(C)cc2)NC(=O)N(C(C)C(=O)Nc2ccc(N3CCOCC3)cc2)C1=O (stereo unspecified)	99	1	0	3	-4	.
FC(F)Oc1ccc(N=C2SCC3CCCCN23)cc1 (stereo unspecified)	98	33*	7	13	1	-4
O=C(CSc1ccc(F)cc1)NC(=O)NCc1ccccc1	93	6	8	5	28*	0
CNC(=O)Nc1cc(NC(=O)NC)cc(C(F)(F)F)c1	108	-1	8	4	3	-5
Cc1ccc(NC(=O)CN(C)C(=O)c2n[nH]c(=O)c3ccccc23)cc1	103	6	-1	-4	1	5
SMILES	DSG3 Ab inh	pPAFAH inh	PAFAH2 inh	PAFAH1B3 FP inh	PAFAH1B2 FP inh	PfM18AAP inh
O=C(NNC(=S)NC(=O)c1ccccc1[N+](=O)[O-])c1ccccc1[N+](=O)[O-]	119	1	2	9	-2	9
CCOc1cccc(C(=O)Nc2ccc(N3CCN(S(C)(=O)=O)CC3)cc2)c1	-22*	1	0	5	4	2
CCc1ccc(/C=C2/SC(=S)N(CCCC(=O)Nc3ccccc3C(=O)O)C2=O)cc1	104	-2	44*	6	61*	0
O=C(NCC1CCCO1)c1onc(CSc2ccc(Cl)cc2)c1C(=O)O (stereo unspecified)	105	12	-1	5	25*	-3
c1ccc(Nc2nc(-c3ccccn3)cs2)cc1	101	1	4	4	2	-3
O=C(O)COc1ccc(Br)cc1C(c1c(C(=O)O)[nH]c2ccccc12)c1c(C(=O)O)[nH]c2ccccc12	124	7	20	7	53*	1
O=C(NNc1ccccc1)Nc1ccccc1F	.	4	0	2	4	30*
CCN(c1ccccc1)S(=O)(=O)c1ccc(C(=O)N2CCN(c3ccccc3F)CC2)cc1	99	.	.	.	.	.
O=C(CSCc1ccccc1)NNC(=S)Nc1cccc(Cl)c1Cl	.	32*	29	10	17	6
CC(=O)Nc1ccc(NC(=O)CSc2ccc(-c3ccc4c(c3)OCO4)nn2)cc1	60*	6	1	-8	2	-2
O=C(CN1CC[C@@]2(O)CCCC[C@H]2[C@@H]1c1ccc(F)cc1)NCc1ccco1	107	5	-3	7	2	1
COc1ccccc1C=NN=C(NN=Cc1ccccc1OC)NN=Cc1ccccc1OC	122	.	14	6	-2	.
CCN(CC)S(=O)(=O)c1cccc(-c2nnc(SCCOc3ccc(Cl)cc3)o2)c1	-11*	-3	-7	4	2	-3
Cc1onc(-c2c(F)cccc2Cl)c1C(=O)c1ccc(F)cc1	64*	5	.	.	.	-9
Cc1nc2ccccc2n2c(O)c(CC(=O)O)cc12	100	27*	26	13	18	-12
O=C1CCC[C@@H]2C[C@@]3(C[C@@H]4CCN1[C@H]24)Nc1cc(Cl)c(Cl)cc1NC3=NCc1ccccc1	102	.	22	3	4	.
O=[N+]([O-])c1ccccc1N/N=C/c1c[nH]c2ccccc12	103	25*	9	12	4	-7
O=C(O)CC/C(=N\Nc1ccc(S(=O)(=O)N2CCCC2)cc1[N+](=O)[O-])c1cccs1	100	.	9	10	28*	-1
O=C(COC(=O)Cc1ccc(Br)cc1)NCC1CCCCC1	127	31*	5	1	9	-5
Cc1csc(NC(=O)c2ccco2)c1C(=O)c1ccccc1	119	26*	-7	8	3	-11
O=C(c1ccc(Cl)c(Cl)c1)c1cnc(Nc2ccccc2)s1	-25*	2	-2	6	-1	-1
Oc1ccccc1C(=S)N1CCCC1	90	4	-1	0	4	11
O=C(COC(=O)C1=NN(c2ccccc2)C(=O)CC1)NCc1ccccc1Cl	116	12	10	5	4	.

Screening data: PubChem BioAssay, several laboratories
